KLF5 inhibitor: kruppel-like factor 5 inhibition. DLD-1 KLF5 promoter-luciferase reporter, luminescence. inhibition, % at 5 µM. 0.23% of 290,000 active;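 active means inhibition above a per-plate limit of that plate's mean compound inhibition plus 3 SD, cut at about 60% in these data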;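 further: 0% = DMSO wells and 100% = LY294002 at 200 µM; higher means less KLF5 promoter-driven luciferase light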
APP 5UTR inh: APP translation inhibition | AID 1285 | SH-SY5Y APP 5'UTR-luciferase reporter, luminescence | inhibition, % at 2 µM | 0.82% of 190,000 active;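 active means inhibition above a set limit, derived from the sample mean plus 3 SD, cut at about 45% in these data; inconclusive means one replicate passes the limit while the other fails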
BaF3 tox: parental Ba/F3 viability inhibition as JAK2V617F counter-screen | CellTiter-Glo ATP luminescence | inhibition, % at 5.6 µM | 1.1% of 220,000 active;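 active means inhibition above a per-campaign cutoff, the mean inhibition of all tested compounds plus 3 SD, cut at about 27% in these data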;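 further: 0% = DMSO wells and 100% = JAK Inhibitor I control wells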
aSyn UTR inh: 5' untranslated region of α-synuclein, MLPCN primary screen; 0.82% of 300,000 active; inhibition, % (tested at 7.5 µM); alpha-synuclein 5'UTR reporter, inhibitor activity; AID 1813; in the data active means inhibition above about 60%; inconclusive means no clear call, values can overlap the other calls;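 further: H4 neuroglioblastoma cells stably carrying SNCA 5'UTR luciferase fusion; 0% = DMSO wells and 100% = positive control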
IEC-6 tox: counter-screen for KLF5 inhibitors: cytotoxicity in IEC-6 cells; inhibition, % at 5 µM; IEC-6 cytotoxicity, luminescence viability; AID 1825; 0.78% of 290,000 active;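 further: 0% = plate median of test compound wells and 100% = cytotoxic reference compound wells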
Ba/F3 V617F tox: reduce viability of Ba/F3 cells dependent on JAK2V617F. AID 1446. 1.1% of 220,000 active. Ba/F3 EpoR-JAK2V617F viability, ATP luminescence. inhibition, % at 5.6 µM;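 active means inhibition above the campaign mean plus 3 SD over all tested compounds, cut at about 24% in these data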;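 further: cytokine-independent growth of Ba/F3 cells driven by EpoR plus mutant JAK2; 0% = DMSO-treated cells and 100% = JAK inhibitor I control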
IEC-6 tox confirm: IEC-6 cytotoxicity, confirmation assay; shares compounds with IEC-6 tox; IEC-6 rat intestinal epithelial viability, luminescence; inhibition, % at 5 µM; 63% of 1,900 active; AID 1907;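 further: 0% = vehicle and 100% = reference cytotoxic drug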
Active calls of the source: *; ? = inconclusive; / = no result given. Only some compounds are listed: those with a hit (about 2.2% of all), similar ones and a draw of the others. Unless noted, no stated cut-off is given here; in the data, active means inhibition above about 22%; inactive means the rest.

SMILES	KLF5 inhibitor	APP 5UTR inh	BaF3 tox	aSyn UTR inh	IEC-6 tox	Ba/F3 V617F tox	IEC-6 tox confirm
COc1ccc(C(=O)Nc2cc(C)on2)c(OC)c1	-187	/	/	-141	0	/	/
COc1ccc(OC)c(/C=N/NC(=O)c2[nH]nc3c2CCc2ccccc2-3)c1	7	6	6	-8	-10	-2	/
CCN1CCCC1CNC(=O)C1CCN(Cc2nc(-c3cccc(Br)c3)oc2C)CC1 (stereo not given)	12	-5	31*	14	49*	12	99*
COc1cc(C(=O)Nc2ccc3c(c2)ncn3C)cc(OC)c1OC	50	/	/	25	55*	/	34*
COc1ccc2cc(/C=N/NC(=O)c3c(Cl)cnn3C)c(Cl)nc2c1	1	-11	0	14	7	4	/
CCN1CCN(c2ncc3c(n2)CC(c2cc(OC)c(OC)c(OC)c2)CC3=O)CC1 (stereo not given)	53	5	82*	35	65*	81*	57*
Cc1cccc2c(C(=O)N3CCN(c4ccccn4)CC3)cc(-c3cccc(Br)c3)nc12	0	/	/	6	29*	/	6
O=C(NCCC1CCCCN1S(=O)(=O)c1ccccc1)C(=O)NC1CC1 (stereo not given)	/	/	/	-1	/	/	/
C/C(=N\NC(=O)c1ccc(C)cc1)c1c(C)[nH]n(-c2ccccc2)c1=O	-28	/	/	67*	44*	/	25*
Cn1nccc1C(=O)N/N=C/c1c(O)ccc2ccccc12	57	/	/	92*	98*	/	29*
Cc1ccccc1NS(=O)(=O)c1ccc(N2CCCC2=O)cc1	55	74*	72*	49	55*	85*	44*
COC(=O)c1ccc2c(c1)C(=O)/C(=C/c1ccc(O)cc1)O2	-3	-8	5	-118	3	2	/
Cc1cc(C(=O)NNc2ccc(F)cc2F)no1	21	/	-1	-2	32*	0	-8
O=C(Nc1ccc(-c2nc3ncccc3o2)cc1)c1ccc([N+](=O)[O-])o1	14	/	/	100*	80*	/	8
Nc1ccc(-c2nc3ccccc3s2)cn1	-111	/	/	-110	-4	/	/
Nc1ccn([C@@H]2O[C@H](CO)[C@@H](O)[C@@H]2O)c(=O)n1	16	83*	80*	81*	90*	74*	76*
CCOC(=O)c1nn(-c2ccccc2)c(=O)cc1OCC(=O)Nc1ccccc1OCC	/	/	/	11	/	/	/
CCOC(=O)c1ccc(NC(=S)N2CCN(C(=O)C3CCCO3)CC2)cc1 (stereo not given)	-7	/	/	-4	29*	/	7
O=C(Nc1nc2ccccc2s1)c1cnccn1	-170	-56	4	-39	-1	-1	/
Cn1c(SCC(=O)Nc2ccc(Cl)cc2F)nnc1-c1ccco1	-9	/	/	-1	-1	/	/
O=C(CCNC(=O)C1CCN(S(=O)(=O)c2ccc(F)cc2)CC1)NCc1ccccc1Cl	-23	/	/	11	11	/	/
CC(=O)c1cccc(NS(=O)(=O)c2cc(-c3cnc(C4CC4)o3)ccc2C)c1	12	/	/	19	41*	/	31*
Nc1ccc2nc(COc3ccccc3)[nH]c2c1	-16	/	/	-11	-6	/	/
CCc1nc2ccccc2c(C(=O)OCC(=O)C(C)(C)C)c1C	-15	-13	6	0	24*	3	-3
COc1cc(NC(=O)c2ccccc2Cl)c2ncccc2c1	-38	/	/	-43	17	/	/
SMILES	KLF5 inhibitor	APP 5UTR inh	BaF3 tox	aSyn UTR inh	IEC-6 tox	Ba/F3 V617F tox	IEC-6 tox confirm
CC(C)(C)c1ccc(CSc2nc(N)cc(=O)[nH]2)cc1	-60	/	/	-79	6	/	/
C=CCN1C(=O)C2C(C(=O)NC3CCCC3)C3(C)C=CC2(O3)C1C(=O)NC1CCCC1 (stereo not given)	-11	/	/	14	-2	/	/
O=c1[nH]c2ccccc2nc1NCc1ccccc1	-25	/	/	-8	9	/	/
CCCC(=O)NC(c1ccccc1)c1ccc2cccnc2c1O (stereo not given)	89*	/	/	65*	42*	/	66*
COc1ccc(-c2csc(-c3ccc(O)cc3)n2)cc1	-58	/	47*	-215	50*	64*	44*
CCCCNC(=O)N1CCN(c2ccnc3cc(Cl)ccc23)CC1	-64	/	/	13	6	/	/
COc1ccc(C(=O)Nc2cccc3c2CCCC3)cc1	-9	/	/	-132	24*	/	22
O=C(CCc1nnc(C2(c3ccc(Cl)cc3)CCC2)o1)N1CCCC1	-76	/	/	-72	1	/	/
CCOC(=O)c1[nH]c(C)c(C(=O)c2ccc(C)cc2)c1C	16	95*	77*	37	82*	78*	62*
CSc1ccc(CNC(=O)Cc2ccc(NC(=O)C3=C(C)OCCS3)cc2)cc1	-40	/	/	-153	27*	/	35*
O=C(NC(=S)NCc1ccco1)c1ccccc1[N+](=O)[O-]	-11	/	/	7	4	/	/
COC(=O)c1c(C)oc2ccc(N(C(=O)c3ccncc3)S(=O)(=O)c3ccc(C)cc3)cc12	45	89*	75*	110*	52*	86*	57*
CCOc1ccccc1NC(=O)c1nc(S(=O)(=O)Cc2cccc(C)c2)ncc1Cl	28	/	/	88*	73*	/	30*
C/C(=N\NC(=O)c1ccc(Cl)cc1)c1ccccn1	33	/	/	-63	23*	/	99*
O=C(NCc1cccnc1)c1ccc([N+](=O)[O-])cc1	-17	-2	6	10	-3	1	/
Cc1nc2cc(NC(=O)c3ccc([N+](=O)[O-])s3)ccc2s1	29	/	/	77*	30*	/	19
CCCCNC(=O)CC(C(=O)N1CCc2ccccc21)n1ccnc1 (stereo not given)	-17	14	0	5	0	-4	/
COc1ccccc1-c1c(C#N)c(N)nc2c1CCc1ccccc1-2	16	-3	8	-196	24*	12	19
Cn1c(SCC(=O)Nc2ccc3c(c2)OCCO3)nnc1C1CC1	-13	/	/	-10	-4	/	/
CCOc1ccc2nc(-c3ccccc3)[nH]c2c1	14	-142	54*	2	42*	71*	30*
CCCCCCn1ccc(=N)cc1	6	2	69*	13	28*	92*	26*
CCOC(=O)C1CCN(c2nc(N)c3c(N)nc(SCC(=O)O)cc3c2C#N)CC1	-4	/	1	-9	-22	-3	/
O=Cc1ccc2cccnc2n1	20	1	5	-19	6	3	/
CC(C)OCCCNc1ccc(N2C(=O)CCCC2=O)cc1[N+](=O)[O-]	15	/	/	4	-9	/	/
N=c1sc2ccccc2n1-c1ccccc1	-15	0	10	27	1	3	/
